Only some compounds are listed: those with a hit (about 3.7% of all), similar ones and a draw of the others.
TIM10 inh: growth inhibitors of isogenic TIM10 control yeast, primary screen, counter-screen for tim10-1 yeast inhibitor project, luminescence, uHTS; inhibition, % at 10 µM; actives 1.4% (n = 330,000); S. cerevisiae TIM10 strain growth, BacTiter-Glo luminescence, 24 h;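 active = inhibition of 40% or more at the single tested concentration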;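 note: wild-type TIM10 isogenic control strain grown at permissive 25 °C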
PfHsp90 set2: growth inhibition of PfHsp90-expressing yeast, primary screen, antimalarial PfHsp90 inhibitor project, S. cerevisiae, BacTiter-Glo luminescence, single point, set 2 | inhibition, % at 9.4 µM | AID 504621, 2011 | BacTiter-Glo ATP, 48 h; yeast lacking PDR1 and PDR3 efflux regulators | actives 0.32% (n = 310,000);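 active = every replicate shows inhibition above about 80%, whatever the replicate mean, limit read from the data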;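 note: 0% = DMSO neutral controls and 100% = 20 µM radicicol positive controls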
tim23-1 inh: growth inhibitors of tim23-1 mutant yeast, primary screen, luminescence, uHTS; AID 463212, 2010; S. cerevisiae tim23-1 growth, BacTiter-Glo luminescence, 24 h; actives 1.3% (n = 330,000); inhibition, % at 20 µM;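 active = growth inhibition of the mutant yeast at or above 50%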;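 note: temperature-sensitive mutant grown at 25 °C; plate controls were DMSO-treated mutant yeast for no effect and medium wells lacking yeast for full effect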
V-ATPase pHluor: regulators of yeast V-ATPase proton pumping, primary screen, pHLuorin cytosolic pH fluorescence. S. cerevisiae. response, % at 10 µM. actives 0.37% (n = 350,000). AID 504577, 2011; in the data active = response mostly above about 7.3%, no sharp cut-off; inactive = mostly below about 5.4%; note: actives read high
tim10-1 inh: growth inhibitors of tim10-1 mutant yeast, primary screen, luminescence, uHTS | AID 463190, 2010 | inhibition, % at 20 µM | S. cerevisiae tim10-1 ts strain growth, BacTiter-Glo, 24 h | actives 2.2% (n = 330,000);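 active = inhibition of at least 40%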;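 note: mutant grown at 25 °C; 0% = DMSO wells with yeast and 100% = wells holding no yeast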
VATPase regulator: yeast V-ATPase proton pumping modulators, confirmation, S. cerevisiae, pH-sensitive GFP, second cherry-pick | S. cerevisiae pHLuorin cytosolic pH, V-ATPase proton transport | response, % at 10 µM | actives 2% (n = 980) | shares compounds with V-ATPase pHluor | AID 602197, 2012; in the data active = response above about 24%;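 note: plate controls were vehicle wells for no effect and positive control wells for full effect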
The depositor's hits bear a star.

What do the screens show for `C[C@@H](C(=O)N1CCN(Cc2ccc3c(c2)OCO3)CC1)n1nnc2ccccc2c1=O`?
TIM10 inh: 6.1; PfHsp90 set2: 15.7; tim23-1 inh: 15.5; V-ATPase pHluor: 24.3*; tim10-1 inh: 20.9; VATPase regulator: 2.1

How did COc1ccc(OC)c(S(=O)(=O)Nc2c(C)n(C)n(-c3ccccc3)c2=O)c1 do in these assays?
TIM10 inh: -9.9; PfHsp90 set2: -6.8; tim23-1 inh: -1.5; V-ATPase pHluor: -3.0; tim10-1 inh: -3.7

How did CC(CN1CCCCC1)OC(=O)CCc1ccccc1 (stereo not given) do in these assays?
TIM10 inh: -10.3; PfHsp90 set2: -36.2; tim23-1 inh: 4.9; V-ATPase pHluor: 9.8*; tim10-1 inh: 5.7; VATPase regulator: 5.6

How did CC1(C)CC(=O)C(C(C2=C(O)CC(C)(C)CC2=O)c2cccs2)C(=O)C1 (stereo not given) do in these assays?
TIM10 inh: -1.7; PfHsp90 set2: 9.3; tim23-1 inh: 25.0; V-ATPase pHluor: 10.7*; tim10-1 inh: -6.1; VATPase regulator: 35.5*

How did COc1ccc(OC)c(S(=O)(=O)n2nnc3ccccc32)c1 do in these assays?
TIM10 inh: 18.2; PfHsp90 set2: -27.8; tim23-1 inh: 3.1; V-ATPase pHluor: 4.2; tim10-1 inh: 18.9

How did O=C(NCCCNC(=O)c1ccc(F)cc1)c1ccc(F)cc1 do in these assays?
TIM10 inh: -3.6; PfHsp90 set2: -5.9; tim23-1 inh: -9.0; V-ATPase pHluor: 4.5; tim10-1 inh: -15.9; VATPase regulator: 0.8

Results for COc1ccc(C(=O)N2CCc3cc(OC)c(OC)cc3C2)cc1OC ?
TIM10 inh: 4.4; PfHsp90 set2: 0.0; tim23-1 inh: 24.5; V-ATPase pHluor: 3.0; tim10-1 inh: 15.8

What do the screens show for `Cc1ccc(NC(=O)CCC(=O)NNC(=O)c2ccccc2Cl)c(C)c1`?
TIM10 inh: 7.3; tim23-1 inh: -15.2; V-ATPase pHluor: 12.7*; tim10-1 inh: 8.9; VATPase regulator: -2.2

What do the screens show for `Fc1ccc(CN2CCN(c3ncnc4scc(-c5ccccc5)c34)CC2)cc1`?
TIM10 inh: 25.6; PfHsp90 set2: -16.8; tim23-1 inh: 47.2; V-ATPase pHluor: 5.8; tim10-1 inh: 36.2

What do the screens show for `CCc1cc2cc3c(cc2nc1SCC(=O)N1CCN(C(=O)c2ccco2)CC1)OCO3`?
TIM10 inh: 1.2; PfHsp90 set2: 3.1; tim23-1 inh: 32.8; V-ATPase pHluor: 2.4; tim10-1 inh: 21.2

Results for COc1ccccc1N1CCN(C(=O)C2CCN(S(=O)(=O)c3ccc4c(c3)CC(C)N4C(=O)C3CC3)CC2)CC1 (stereo not given) ?
TIM10 inh: -0.8; PfHsp90 set2: -11.4; tim23-1 inh: 16.5; V-ATPase pHluor: 13.6*; tim10-1 inh: 19.8; VATPase regulator: 1.1

What do the screens show for `CCOC(=O)Nc1ccc2c(c1)N(C(=O)CCN(CC)CC)c1ccccc1CC2`?
TIM10 inh: 7.6; PfHsp90 set2: 10.5; tim23-1 inh: 14.9; V-ATPase pHluor: 7.8*; tim10-1 inh: 5.3; VATPase regulator: -3.1

What do the screens show for `c1cc2c(cc1CNc1ccc(N3CCOCC3)cc1)OCO2`?
TIM10 inh: -9.3; PfHsp90 set2: 7.1; tim23-1 inh: 4.6; V-ATPase pHluor: 0.4; tim10-1 inh: -9.9

How did CCCN(C(=O)COC(=O)CCC(=O)c1ccccc1)c1c(N)n(Cc2ccccc2)c(=O)[nH]c1=O do in these assays?
V-ATPase pHluor: 9.1*; VATPase regulator: -0.9

Results for NS(=O)(=O)c1cccc(NC(=O)CCCC2CCCCC2)c1 ?
TIM10 inh: 11.5; PfHsp90 set2: 1.4; tim23-1 inh: 6.7; V-ATPase pHluor: -2.0; tim10-1 inh: -2.9

How did CCn1cc(Br)c(C(=O)Nc2nccs2)n1 do in these assays?
TIM10 inh: 1.5; PfHsp90 set2: -22.6; tim23-1 inh: -0.6; V-ATPase pHluor: 10.0*; tim10-1 inh: 10.0; VATPase regulator: 0.4

Results for CCN(CC)C(=O)c1cc2cc([N+](=O)[O-])ccc2s1 ?
TIM10 inh: 3.7; PfHsp90 set2: -2.3; tim23-1 inh: 13.8; V-ATPase pHluor: 18.8*; tim10-1 inh: -4.5; VATPase regulator: 2.8

What do the screens show for `CCN(CC)CCN(C(=O)c1ccc(C(=O)c2ccccc2)cc1)c1nc2ccc(OC)cc2s1`?
TIM10 inh: 21.2; PfHsp90 set2: 13.2; tim23-1 inh: 24.7; V-ATPase pHluor: 0.5; tim10-1 inh: 19.0

How did O=C(Nc1cccc([N+](=O)[O-])c1)N1CCCc2ccccc21 do in these assays?
TIM10 inh: -11.6; PfHsp90 set2: -21.1; tim23-1 inh: 15.0; V-ATPase pHluor: 1.1; tim10-1 inh: 16.4

Results for COc1ccc(CCN2C(=O)C3C4CC(C5C(C(N)=O)=NOC45)C3C2=O)cc1OC (stereo not given) ?
TIM10 inh: -14.5; PfHsp90 set2: -17.3; tim23-1 inh: -8.4; V-ATPase pHluor: 15.4*; tim10-1 inh: -17.4; VATPase regulator: 1.4

How did O=C(CCCC(=O)c1ccc(F)cc1)c1ccc(F)cc1 do in these assays?
TIM10 inh: -16.8; PfHsp90 set2: 10.5; tim23-1 inh: 7.9; V-ATPase pHluor: 7.6; tim10-1 inh: -2.9; VATPase regulator: 1.1

How did CCN(CC)CC(=O)N1c2ccccc2Oc2c(c(=O)n(C)c(=O)n2C)C1c1cccc([N+](=O)[O-])c1 (stereo not given) do in these assays?
TIM10 inh: 10.3; PfHsp90 set2: -12.9; tim23-1 inh: -7.4; V-ATPase pHluor: -1.0; tim10-1 inh: -4.7

How did CCOc1cccc(C(=O)Nc2ccccc2C(=O)N2CCOCC2)c1 do in these assays?
TIM10 inh: 0.5; PfHsp90 set2: 0.8; tim23-1 inh: 6.1; V-ATPase pHluor: -0.8; tim10-1 inh: -4.0

Results for COC(=O)c1ccccc1NC(=O)CSc1nnc(-c2cccnc2)o1 ?
TIM10 inh: -6.9; PfHsp90 set2: -16.0; tim23-1 inh: 11.2; V-ATPase pHluor: 6.8; tim10-1 inh: 12.6

What do the screens show for `COc1ccc(Nc2nnc(SCc3cn4c(C)cccc4n3)s2)cc1`?
TIM10 inh: -4.9; PfHsp90 set2: -16.0; tim23-1 inh: 18.2; V-ATPase pHluor: -0.1; tim10-1 inh: 16.8

How did CCCCN(C(=O)CCC(=O)Nc1cc(C)on1)C(C(=O)NC1CCCC1)c1ccc(OCC)cc1 (stereo not given) do in these assays?
TIM10 inh: 6.4; PfHsp90 set2: 18.1; tim23-1 inh: -0.4; V-ATPase pHluor: 0.9; tim10-1 inh: 12.2

What do the screens show for `CN(C(=O)CSc1nc(N)c2c3c(sc2n1)CSC(C)(C)C3)c1ccccc1`?
TIM10 inh: 1.5; PfHsp90 set2: -9.1; tim23-1 inh: 30.1; V-ATPase pHluor: 9.8*; tim10-1 inh: 7.1; VATPase regulator: 0.3
